{"source": "PubChem BioAssay (EPA / NIEHS)", "key": {"[1]": {"test": "ATG_NFI_CIS: Attagene CIS-FACTORIAL HepG2 Assay for human Nuclear Factor I (NFI) (AID 2282989)", "conditions": "HepG2 cis-regulatory reporter, NFI response element transcription; actives raise or lower the signal", "procedure,_shortened": "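Multiplexed cis-reporter system in human HepG2 cells reports native TF activity as reporter mRNA induction 24 h post-dose. Fragments labelled with 6-FAM, HpaI-digested and resolved by capillary electrophoresis; activity fitted both directions versus DMSO.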"}, "[2]": {"biological_target": "Myc proto-oncogene protein (Homo sapiens) (UniProt P01106)", "sequence (P01106 whole entry, looked up)": "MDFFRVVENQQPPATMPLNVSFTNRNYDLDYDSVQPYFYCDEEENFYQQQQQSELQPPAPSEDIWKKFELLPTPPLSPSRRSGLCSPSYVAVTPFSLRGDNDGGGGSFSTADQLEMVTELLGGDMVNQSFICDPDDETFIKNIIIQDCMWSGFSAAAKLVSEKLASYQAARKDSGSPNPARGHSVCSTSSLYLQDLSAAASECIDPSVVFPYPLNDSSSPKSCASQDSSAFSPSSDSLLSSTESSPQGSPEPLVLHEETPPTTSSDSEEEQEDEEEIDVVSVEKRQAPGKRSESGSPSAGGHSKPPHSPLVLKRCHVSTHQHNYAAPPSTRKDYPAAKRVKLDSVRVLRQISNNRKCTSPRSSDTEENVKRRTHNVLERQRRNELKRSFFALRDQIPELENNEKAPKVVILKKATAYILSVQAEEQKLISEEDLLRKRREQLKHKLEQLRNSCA", "test": "ATG_Myc_CIS: Attagene CIS-FACTORIAL HepG2 Assay for human Myelocytomatosis (Myc) Proto-Oncogene Transcription Factor (AID 2282990)", "conditions": "HepG2, Attagene cis-reporter transcription factor activity; actives raise or lower the signal", "procedure,_shortened": "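After 24 h chemical treatment of HepG2 cells carrying multiplexed cis-regulated reporter constructs, reporter transcripts quantified by RT-PCR and capillary electrophoresis of fluorescent fragments. Gain or loss fitted against DMSO baseline.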"}, "[3]": {"test": "ATG_NF_kB_CIS: Attagene CIS-FACTORIAL HepG2 Assay for human Nuclear Factor Kappa B (NF-kB) (AID 2282991)", "conditions": "HepG2 Attagene cis-factorial NF-kB reporter mRNA; actives raise or lower the signal", "procedure,_shortened": "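HepG2, transient multi-reporter transfection, cis promoter elements (endogenous TFs). 24 h exposure. Total RNA → RT → PCR → 6-FAM label → HpaI → CE. Gain/loss vs DMSO.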"}, "[4]": {"test": "ATG_NRF2_ARE_CIS: Attagene CIS-FACTORIAL HepG2 Assay for human Nuclear Factor Erythroid 2 Related Factor 2 (NFR2) response to Antioxidant Response Elements (ARE) (AID 2282992)", "conditions": "HepG2 Attagene ARE/NRF2 reporter, transcription factor activity; actives raise or lower the signal", "procedure,_shortened": "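Endogenous transcription factor activity in human liver HepG2 cells is tracked via a cis-element-driven reporter within a multiplexed set. mRNA induction is read by RT-PCR and capillary electrophoresis after 24 h, with DMSO as baseline.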"}, "[5]": {"test": "ATG_Oct_MLP_CIS: Attagene CIS-FACTORIAL HepG2 Assay for human Octamer-Binding Transcription Factor (Oct) (AID 2282993)", "conditions": "HepG2 Attagene cis-factorial Oct reporter, mRNA; actives raise or lower the signal", "procedure,_shortened": "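After 24 h compound exposure, transfected HepG2 cells were lysed for total RNA; reporter-specific cDNA was PCR-amplified, fluorescently labelled and sized by capillary electrophoresis. Bidirectional curve fitting used DMSO as baseline.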"}, "[6]": {"biological_target": "Cellular tumor antigen p53 (Homo sapiens) (UniProt P04637)", "sequence (P04637 whole entry, looked up, the tested form may be a part)": "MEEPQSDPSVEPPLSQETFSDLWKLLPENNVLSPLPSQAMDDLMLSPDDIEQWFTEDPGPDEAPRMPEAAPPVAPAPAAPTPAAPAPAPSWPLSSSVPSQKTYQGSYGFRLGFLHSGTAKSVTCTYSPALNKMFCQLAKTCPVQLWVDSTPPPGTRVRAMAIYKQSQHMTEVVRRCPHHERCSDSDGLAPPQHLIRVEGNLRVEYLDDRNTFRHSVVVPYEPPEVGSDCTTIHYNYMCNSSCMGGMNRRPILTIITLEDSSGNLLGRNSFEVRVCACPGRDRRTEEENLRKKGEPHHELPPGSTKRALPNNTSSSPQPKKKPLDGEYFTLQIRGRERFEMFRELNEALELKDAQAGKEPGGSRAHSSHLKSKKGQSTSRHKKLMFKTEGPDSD", "test": "ATG_p53_CIS: Attagene CIS-FACTORIAL HepG2 Assay for human p53 Transcription Factor (AID 2282994)", "conditions": "HepG2 p53 cis-element reporter, Attagene mRNA; actives raise or lower the signal", "procedure,_shortened": "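Steps: transfect HepG2 with multiplexed cis reporter constructs; dose chemicals 24 h; extract RNA, reverse-transcribe, PCR-amplify reporter sequences; FAM-label, HpaI-digest, resolve fragments by CE. Activity fitted both directions relative to DMSO.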"}, "[7]": {"test": "BSK_3C_TissueFactor: BioMAP Diversity Plus: 3C Assay for Tissue Factor Biomarker Activity (AID 2282997)", "conditions": "BioMAP 3C HUVEC, tissue factor biomarker readout; actives raise or lower the signal", "procedure,_shortened": "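Readout: Tissue Factor ELISA. Cells: human primary umbilical vein endothelium. Time: 24 h after dosing. Analysis: bidirectional fit, DMSO baseline.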"}, "[8]": {"test": "BSK_3C_uPAR: BioMAP Diversity Plus: 3C Assay for Urokinase-type plasminogen activator receptor (uPAR) Biomarker Activity (AID 2282998)", "conditions": "BioMAP 3C HUVEC, uPAR biomarker ELISA; actives raise or lower the signal", "procedure,_shortened": "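Values derive from bidirectional curve fitting relative to DMSO, which served as baseline of activity. uPAR was measured by ELISA in human umbilical vein endothelial primary cultures 24 h after compound addition.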"}, "[9]": {"test": "BSK_3C_VCAM1: BioMAP Diversity Plus: 3C Assay for Vascular cell adhesion molecule 1 (VCAM1) Biomarker Activity (AID 2282999)", "conditions": "BioMAP 3C HUVEC, VCAM1 ELISA, cytokine-stimulated; actives raise or lower the signal", "procedure,_shortened": "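Activity fitted in both directions relative to DMSO, with ELISA measurement of the surface marker on primary HUVEC (3C) at 24 h post-treatment; parallel SRB staining (0.1% SRB, TCA-fixed, 560 nm) flagged overt cytotoxicity.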"}, "[10]": {"test": "BSK_4H_Eotaxin3: BioMAP Diversity Plus: 4H Assay for Eotaxin 3 Biomarker Activity (AID 2283000)", "conditions": "primary human endothelial cells (HUVEC); actives raise or lower the signal", "procedure,_shortened": "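HUVEC, 24 h post-dose, ELISA for Eotaxin-3/CCL26. Gain or loss of signal fitted bidirectionally vs DMSO baseline.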"}, "[11]": {"biological_target": "human Peroxisome Proliferator-activated Receptor delta (PPARd), PPARD (gene 5467) (UniProt Q03181)", "sequence (Q03181 whole entry, looked up)": "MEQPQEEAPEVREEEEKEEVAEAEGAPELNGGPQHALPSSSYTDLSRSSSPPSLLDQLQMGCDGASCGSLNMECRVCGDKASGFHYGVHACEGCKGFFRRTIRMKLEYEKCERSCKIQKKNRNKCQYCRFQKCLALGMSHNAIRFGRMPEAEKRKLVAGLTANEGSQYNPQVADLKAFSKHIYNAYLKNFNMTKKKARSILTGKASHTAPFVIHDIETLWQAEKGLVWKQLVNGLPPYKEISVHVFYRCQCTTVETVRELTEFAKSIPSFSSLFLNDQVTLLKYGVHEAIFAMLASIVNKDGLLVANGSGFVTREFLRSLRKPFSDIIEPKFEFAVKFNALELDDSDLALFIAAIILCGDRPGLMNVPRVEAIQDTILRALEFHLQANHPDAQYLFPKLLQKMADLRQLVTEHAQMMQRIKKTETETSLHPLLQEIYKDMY", "test": "ATG_PPARd_TRANS: Attagene TRANS-FACTORIAL HepG2 Assay for human Peroxisome Proliferator-activated Receptor delta (PPARd) (AID 2283002; active means hit-call score of the fitted dose curve at least 0.9, where 1 is the maximum)", "procedure,_shortened": "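Read-out is induced reporter mRNA, quantified by RT-PCR with fluorescent labelling and capillary electrophoresis after 24 h dosing. Cells are HepG2 transiently carrying multiple GAL4-UAS reporter units driven by exogenous NR-GAL4 chimeras; DMSO serves as baseline.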"}, "[12]": {"read-out": "Intercellular Adhesion Molecule 1 (ICAM1), ICAM1 (gene 3383)", "test": "BSK_3C_ICAM1: BioMAP Diversity Plus: 3C Assay for Intercellular Adhesion Molecule 1 (ICAM1) Biomarker Activity (AID 2283003)", "conditions": "primary human endothelial cells (HUVEC); actives raise or lower the signal", "procedure,_shortened": "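Chemicals are dosed onto primary human umbilical vein endothelium (3C system). After 24 h, ICAM-1 is measured by ELISA, and responses are fitted bidirectionally relative to DMSO.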"}, "[13]": {"test": "BSK_3C_Proliferation: Cell Proliferation Assessment in the BioMAP Diversity Plus: 3C Assay (AID 2283006);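 on AC50: potency may reflect either rise or fall in cell number versus DMSO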", "conditions": "primary human endothelial cells (HUVEC)", "procedure,_shortened": "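Cells (human umbilical vein endothelial, sub-confluent) receive test chemical; after 48 h they are fixed in 10% trichloroacetic acid, stained with 0.1% SRB and read at 560 nm. Activity is referenced to DMSO, fitting increases and decreases.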"}, "[14]": {"biological_target": "Peroxisome proliferator-activated receptor gamma (Homo sapiens) (UniProt P37231)", "sequence (P37231 whole entry, looked up)": "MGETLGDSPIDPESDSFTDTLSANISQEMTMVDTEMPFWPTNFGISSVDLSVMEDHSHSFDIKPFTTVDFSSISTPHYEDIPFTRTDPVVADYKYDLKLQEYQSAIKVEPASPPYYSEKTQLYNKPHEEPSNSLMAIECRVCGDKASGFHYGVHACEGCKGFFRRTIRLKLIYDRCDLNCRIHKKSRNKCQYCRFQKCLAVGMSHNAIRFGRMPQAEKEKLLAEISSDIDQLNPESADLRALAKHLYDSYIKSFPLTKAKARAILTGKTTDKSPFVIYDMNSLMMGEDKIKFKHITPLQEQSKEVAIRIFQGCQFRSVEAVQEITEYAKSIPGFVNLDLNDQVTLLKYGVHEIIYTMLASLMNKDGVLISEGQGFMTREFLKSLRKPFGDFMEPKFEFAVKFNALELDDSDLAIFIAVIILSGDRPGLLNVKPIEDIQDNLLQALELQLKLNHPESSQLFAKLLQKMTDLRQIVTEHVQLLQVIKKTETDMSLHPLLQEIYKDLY", "test": "ATG_PPARg_TRANS: Attagene TRANS-FACTORIAL HepG2 Assay for human Peroxisome Proliferator-activated Receptor-gamma (PPARg) (AID 2283007; active means hit-call score of the fitted dose curve at least 0.9, where 1 is the maximum)", "procedure,_shortened": "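Multiplexed reporter transcription units in HepG2, 24 h dosing, reporter transcripts quantified by fluorescent RT-PCR and capillary electrophoresis. Increase over DMSO scored.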"}, "[15]": {"biological_target": "Nuclear receptor subfamily 1 group I member 2 (Homo sapiens) (UniProt O75469)", "sequence (O75469 whole entry, looked up, the tested form may be a part)": "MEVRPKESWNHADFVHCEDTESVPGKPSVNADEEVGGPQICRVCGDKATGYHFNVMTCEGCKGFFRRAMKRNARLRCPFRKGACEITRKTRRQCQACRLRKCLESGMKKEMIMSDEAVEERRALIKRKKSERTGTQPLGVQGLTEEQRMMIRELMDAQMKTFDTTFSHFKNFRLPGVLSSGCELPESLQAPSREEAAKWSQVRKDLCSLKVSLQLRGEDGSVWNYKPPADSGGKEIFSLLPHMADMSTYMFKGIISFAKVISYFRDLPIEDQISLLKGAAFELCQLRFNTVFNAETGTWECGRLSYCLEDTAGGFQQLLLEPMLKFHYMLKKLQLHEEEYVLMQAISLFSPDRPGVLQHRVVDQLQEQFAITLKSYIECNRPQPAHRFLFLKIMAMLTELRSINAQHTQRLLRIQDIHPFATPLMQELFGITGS", "test": "ATG_PXR_TRANS: Attagene TRANS-FACTORIAL HepG2 Assay for human Pregnane X Receptor (PXR) (AID 2283008; active means hit-call score of the fitted dose curve at least 0.9, where 1 is the maximum)", "procedure,_shortened": "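HepG2 transfected (FuGene 6) with GAL4-UAS reporter units + PXR-Gal4 chimera; dosed 24 h. Total RNA → oligo(dT) RT → PCR → 6-FAM primer extension → HpaI cut → CE. Gain-of-signal vs DMSO.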"}}, "note": "Records with an inconclusive call do not appear. Activity calls are given as the source filed them. How the source made its calls, unless noted: active means hit-call score of the fitted dose curve at least 0.9, where 1 is the maximum; inactive means score below 0.9.", "data": [{"compound": "CC1(C)C(=O)NC(=O)N1CO", "values": [{"measurement": "outcome", "setting": "[1]", "value": "inactive"}, {"measurement": "outcome", "setting": "[2]", "value": "inactive"}, {"measurement": "outcome", "setting": "[3]", "value": "inactive"}, {"measurement": "outcome", "setting": "[4]", "value": "inactive"}, {"measurement": "outcome", "setting": "[5]", "value": "inactive"}, {"measurement": "outcome", "setting": "[6]", "value": "inactive"}, {"measurement": "outcome", "setting": "[7]", "value": "inactive"}, {"measurement": "outcome", "setting": "[8]", "value": "inactive"}, {"measurement": "outcome", "setting": "[9]", "value": "inactive"}, {"measurement": "outcome", "setting": "[10]", "value": "inactive"}, {"measurement": "outcome", "setting": "[11]", "value": "inactive"}, {"measurement": "outcome", "setting": "[12]", "value": "inactive"}, {"measurement": "AC50", "setting": "[13]", "value": "5.5 µM (active)"}]}, {"compound": "C=CCCCCCCCCCCCC", "values": [{"measurement": "outcome", "setting": "[1]", "value": "inactive"}, {"measurement": "outcome", "setting": "[2]", "value": "inactive"}, {"measurement": "outcome", "setting": "[3]", "value": "inactive"}, {"measurement": "outcome", "setting": "[4]", "value": "inactive"}, {"measurement": "outcome", "setting": "[5]", "value": "inactive"}, {"measurement": "outcome", "setting": "[6]", "value": "inactive"}, {"measurement": "outcome", "setting": "[7]", "value": "inactive"}, {"measurement": "outcome", "setting": "[8]", "value": "inactive"}, {"measurement": "outcome", "setting": "[9]", "value": "inactive"}, {"measurement": "outcome", "setting": "[10]", "value": "inactive"}, {"measurement": "outcome", "setting": "[11]", "value": "inactive"}, {"measurement": "outcome", "setting": "[12]", "value": "inactive"}, {"measurement": "outcome", "setting": "[13]", "value": "inactive"}, {"measurement": "outcome", "setting": "[14]", "value": "inactive"}, {"measurement": "outcome", "setting": "[15]", "value": "inactive"}]}]}
